SMILES strings stand for the structures. In all, about 340,000 compounds went through this assay and about 8,500 (2.5%) were called active. This excerpt belongs to a sample that is enriched for actives. Unmarked numbers belong to inactive results.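 Rule for the calls: active = melting temperature shift of at least 10% of the positive control shift, at one fixed dose; inactive = the rest.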

The subject of this test is Glutamate receptor ionotropic, NMDA 3A (GRIN3A) ligand-binding domain. Kind of test: NR3A LBD thermal stabilization by compounds – biophysical, differential scanning fluorimetry, uHTS, primary screen (AID 1259313). As to conditions: at 25 µM, hits give high values, 0% = protein alone, 100% = glycine-bound protein. A general note: Differential scanning fluorimetry follows unfolding on heating by fluorescence.
As for `Cc1ccc(-c2nn(-c3ccccc3)cc2C(=O)NCCCN2CCCC2=O)cc1`, the Tm shift relative to glycine control is -0.51%.

With `CCOc1ccccc1-c1cc(C(=O)N/N=C(\C)c2cccnc2)c2ccccc2n1`, the Tm shift relative to glycine control was -0.86%.

Turning to `O=C(Cn1c(NCCO)nc2ccccc21)c1ccc(Cl)cc1Cl`, the Tm shift relative to glycine control is -1.09%.

Regarding `c1ccc(-c2ccc3c(c2)NC(C2Nc4cc(-c5ccccc5)ccc4O2)O3)cc1` (stereo not given), the Tm shift relative to glycine control was 0.36%.

Regarding `O=C(CCN1C(=O)C2C3C=CC(C3)C2C1=O)Oc1ccc2ccccc2c1` (stereo not given), the Tm shift relative to glycine control is -2.31%.

For the compound `Fc1ccc(/C=N/n2c(COc3ccccc3)n[nH]c2=S)cc1`, the Tm shift relative to glycine control was -0.74%.

Consider `NCCN1CCN2C(=O)CN(C(=O)c3ccccc3)CC12` (stereo not given), for which the Tm shift relative to glycine control is -1.42%.

For `Cc1ccc(SCc2c(C(=O)N/N=C/c3cccnc3)nnn2-c2nonc2N)cc1`, the Tm shift relative to glycine control was 30.3% (active).

Regarding `C/C(CC(O)(/C=N/O)c1ccccc1)=N\O` (stereo not given), the Tm shift relative to glycine control was 1.21%.

For the compound `COc1ccc(Nc2ncnc3sc(C)cc23)cc1`, the Tm shift relative to glycine control is -17.1%.

Take `OCCNc1nc(Nc2ccc(Cl)c(Cl)c2)nc2ccccc12`: the Tm shift relative to glycine control is 15.3% (active).

On to `COCC(=O)Nc1nnc(COc2ccccc2)s1`, for which the Tm shift relative to glycine control is 2.29%.

As for `COc1cccc(/C=N/Nc2cc(C)nc(-c3ccccc3O)n2)c1O`, the Tm shift relative to glycine control was 30.6% (active).

As for `CC(C)=CCN1CCN(Cc2ccc(Oc3ncccn3)cc2)CC1CCO` (stereo not given), the Tm shift relative to glycine control is 0.09%.

On to `Cn1c(C(=O)OC(C(=O)NC2CCCCC2)c2ccccn2)cc2sccc21` (stereo not given), for which the Tm shift relative to glycine control is -2.22%.

Turning to `CCOc1ccc2nc(NC(=O)CSc3nc4c(c(=O)n(C)c(=O)n4C)n3CC)sc2c1`, the Tm shift relative to glycine control is 1.39%.

On to `O=C(Oc1ccc(F)cc1)N1CCOCC1`, for which the Tm shift relative to glycine control is 1.08%.

In the case of `Cc1cc(/C=N/n2cnnc2)c(C)n1-c1ccc2ncccc2c1`, the Tm shift relative to glycine control is -0.4%.

On to `CCc1ccc(NC(=O)Cn2nc(C)c([N+](=O)[O-])c2C)cc1`, for which the Tm shift relative to glycine control is -12.5%.

Take `COc1cc(/C=C2\CCCc3c2nc2ccccc2c3C(=O)O)cc(Cl)c1O`: the Tm shift relative to glycine control is -0.18%.

On to `S=C(Nc1ccccc1)Nc1ccc2ccccc2c1`, for which the Tm shift relative to glycine control was 12.3% (active).

For the compound `S=C1NC(c2ccccc2)=NCN1c1ccc(Br)cc1`, the Tm shift relative to glycine control is -1.51%.

Regarding `NC1=NC(=O)S/C1=C\c1ccc(O)cc1`, the Tm shift relative to glycine control was 32.2% (active).

`CC(=NNC(=O)c1ccc2nc[nH]c2c1)c1ccc(Br)cc1`: the Tm shift relative to glycine control is -13%.

In the case of `OCCCNc1nccc(-c2cc(Nc3cccc(Cl)c3)ncn2)n1`, the Tm shift relative to glycine control was 21.3% (active).

Consider `Cc1cc(C)cc(NC(=O)c2cccc(NC(=O)C3C4CC5OC(=O)C3C5C4)c2)c1` (stereo not given), for which the Tm shift relative to glycine control is 3.21%.

In the case of `CCC(C(=O)OCC(=O)Nc1ccc(C(=O)Nc2ccc(OC)cc2)cc1)c1ccccc1` (stereo not given), the Tm shift relative to glycine control was 22.5% (active).

For the compound `Cc1ccc(-c2c3c(=O)n(C)c(=O)n(C)c3cn2-c2ccccc2O)cc1`, the Tm shift relative to glycine control was 22.9% (active).

With `Cc1ccc2nsnc2c1NC(=O)c1ccccc1[N+](=O)[O-]`, the Tm shift relative to glycine control was -9.29%.

`Cc1ccc(Nc2nnc(SCC(=O)c3cc4ccccc4o3)s2)cc1C`: the Tm shift relative to glycine control was 11.5% (active).

Turning to `CC(C)c1ccc(NC(=S)NC2CC3C=CC2C3)cc1` (stereo not given), the Tm shift relative to glycine control is 0.48%.

Turning to `COc1ccc(CCNC(=O)CCCCCNC(=O)N2CCn3c2nc2ccccc23)cc1OC`, the Tm shift relative to glycine control was -1.29%.

`Cc1ccc2oc(=O)c3cnn(CC(=O)N4CCN(c5ccccn5)CC4)c3c2c1`: the Tm shift relative to glycine control was 0.6%.

Take `Cc1ccc(S(=O)(=O)N2CCCCC2)cc1NC(=O)[C@@H]1CCCN1C(=O)c1cccs1`: the Tm shift relative to glycine control is -0.43%.

`COc1cc(CO)ccc1OCC(=O)Nc1cccc2ccccc12`: the Tm shift relative to glycine control was 1.02%.

Consider `CN1C(=O)C(CC(N)=O)N(NC(=O)c2ccc(Cl)cc2)C1=S` (stereo not given), for which the Tm shift relative to glycine control is -3.25%.

On to `COc1ccc(C(=O)Nc2cccc(NC(=O)c3ccc(OC)cc3OC)n2)c(OC)c1`, for which the Tm shift relative to glycine control is 3.62%.

Consider `COc1ccc2c(C)cc3nnnn3c2c1`, for which the Tm shift relative to glycine control is 1.26%.

Turning to `O=C(c1ccco1)N1CCN=C1SCc1cccc(Cl)c1`, the Tm shift relative to glycine control was 0.08%.

Turning to `CCOc1cc(/C=C(\C#N)c2nc(-c3cccs3)c(NC(C)=O)s2)ccc1O`, the Tm shift relative to glycine control is 10.9% (active).

`COc1ccc(C2NC(=O)N(C)C(C)=C2[N+](=O)[O-])cc1` (stereo not given): the Tm shift relative to glycine control is 0%.

As for `COc1ccc(-c2nc(N)ncc2-c2ccc(Cl)cc2)c(O)c1`, the Tm shift relative to glycine control is -3.97%.

For the compound `Cc1ccccc1Nc1scc(-c2ccc(Br)cc2)[n+]1-c1ccccc1C`, the Tm shift relative to glycine control is 0.51%.

`O=C(O)c1ccccc1/C=N/Nc1ccc(S(=O)(=O)Nc2ccc(Cl)cc2)cc1[N+](=O)[O-]`: the Tm shift relative to glycine control is 9.21%.

For the compound `CC(=O)n1c(C=Nc2ccccc2)c(O)c2ccccc21`, the Tm shift relative to glycine control was 0.18%.

Take `CC(=O)Nc1ccc(NC(=O)COc2ccc(-c3ccccc3)cc2)cc1`: the Tm shift relative to glycine control was 12.4% (active).

As for `O=C(/C=C/c1cn(-c2ccccc2)nc1-c1ccc2c(c1)OCCO2)NCCCN1CCOCC1`, the Tm shift relative to glycine control is -0.74%.

With `CCOC(=O)C1CCN(C(=O)Nc2ccc(Cl)cc2)CC1`, the Tm shift relative to glycine control was 3.57%.

With `CCN1C(=O)[C@@H]2[C@@H](c3ccc(-c4cccc(Cl)c4)cc3)N3CCC[C@@]3(C(=O)OC)[C@@H]2C1=O`, the Tm shift relative to glycine control is -0.81%.

In the case of `Cc1nc(NNC(=O)c2ccccc2)cc(-c2ccccc2)n1`, the Tm shift relative to glycine control is -0.16%.

As for `O=C(Cc1ccccc1)Nc1ccc(C(=O)Nc2ccccc2C(=O)O)cc1`, the Tm shift relative to glycine control was 0.78%.

As for `CCN(CC(=O)Nc1c(F)cccc1F)C(=O)CN1c2cccc3cccc(c23)S1(=O)=O`, the Tm shift relative to glycine control was -0.42%.

For the compound `Nc1nonc1-n1nnc(C(=O)N/N=C/c2c[nH]c3ccccc23)c1-c1ccccc1`, the Tm shift relative to glycine control was 31.6% (active).

Consider `FC(F)(F)Oc1ccc(NC(=S)NCc2ccccc2)cc1`, for which the Tm shift relative to glycine control was 0.09%.

Consider `COC(C(=O)Nc1ccc(S(=O)(=O)Nc2ccc(C)c(C)c2)cc1)c1ccccc1` (stereo not given), for which the Tm shift relative to glycine control was 16.2% (active).

In the case of `CC1Cc2ccccc2N1CC(=O)Nc1ccc(S(N)(=O)=O)cc1` (stereo not given), the Tm shift relative to glycine control was 6.2%.

For `O=C(NCc1ccccc1)C(c1ccccc1)N(C(=O)c1csnn1)c1ccc(F)cc1` (stereo not given), the Tm shift relative to glycine control is -0.6%.

In the case of `COc1ccc(S(=O)(=O)N2CCCCCC2)cc1NC(=O)Cc1ccc(OC)c(OC)c1`, the Tm shift relative to glycine control is 0.44%.

Turning to `CCc1ccc(NC(=O)N2CCc3ccccc3C2)cc1`, the Tm shift relative to glycine control was -0.69%.

As for `O=C(CSc1ccc(-c2ccc(-n3cccn3)cc2)nn1)Nc1ccc([N+](=O)[O-])cc1`, the Tm shift relative to glycine control was 21.1% (active).

Regarding `O=C(Nc1cccc(F)c1)c1cc(-c2ccco2)nc2ccccc12`, the Tm shift relative to glycine control was 11.7% (active).

For `CCOC(=O)NN1C(=O)c2ccccc2NC1c1ccccc1O` (stereo not given), the Tm shift relative to glycine control was 1.62%.

As to `COc1ccc(-c2nn(-c3ccccc3)cc2/C=C2/SC(=S)N(CCCC(=O)O)C2=O)c(C)c1`, the Tm shift relative to glycine control is 12.5% (active).

`COc1ccccc1C(=O)NC(=S)Nc1ccccc1N1CCCCC1`: the Tm shift relative to glycine control is -4.34%.

On to `CCCCC(=O)N(c1ccc(OC)cc1)C1C=CS(=O)(=O)C1` (stereo not given), for which the Tm shift relative to glycine control is -8.09%.

In the case of `COc1ccc(C(=O)Nc2cccc(S(C)(=O)=O)c2)cc1`, the Tm shift relative to glycine control is 4.52%.

On to `CSc1ncccc1C(=O)Nc1cccc(S(=O)(=O)N2CCOCC2)c1`, for which the Tm shift relative to glycine control was 2.41%.

For `NS(=O)(=O)c1ccc(NC(=O)COC(=O)CCc2c[nH]c3ccccc23)cc1`, the Tm shift relative to glycine control is -3.19%.

For `Cc1ccc(C(=O)NC2CCCC(C)C2C)cc1S(=O)(=O)N1CCCCC1` (stereo not given), the Tm shift relative to glycine control was 20.8% (active).

With `COC(=O)C1CCN(C(=O)c2ccc3oc(Cc4ccc(Cl)cc4)nc3c2)CC1`, the Tm shift relative to glycine control is 0.94%.

On to `O=C(O)c1ccccc1-c1ccccc1C(=O)Nc1ccccc1Br`, for which the Tm shift relative to glycine control is -1.03%.

In the case of `Cc1ccc2c(c1)N(CC(=O)N(Cc1ccccn1)Cc1ccco1)C(=O)C(C(C)C)O2` (stereo not given), the Tm shift relative to glycine control is 0.17%.

Take `COc1ccc(NC(=O)CS(=O)(=O)c2ccccc2)cc1`: the Tm shift relative to glycine control was 2.82%.

On to `COc1ccccc1CNC(=O)CNC(=O)c1cn(-c2ccccc2OC)c(=O)c2ccccc12`, for which the Tm shift relative to glycine control is -0.54%.

Take `OCC[C@H]1C[C@H](O)[C@@H](O)[C@]2(CCc3ccccc3O2)O1`: the Tm shift relative to glycine control is 1.78%.

`CCOC(=O)NNc1cc(C(F)(F)F)ccn1`: the Tm shift relative to glycine control is 0%.

`Cc1cccc(CC(=O)N2CCN=C2SCc2ccc([N+](=O)[O-])cc2)c1`: the Tm shift relative to glycine control was -0.64%.

As to `CCOC(=O)c1ccc(-n2c(CCC(=O)O)ccc2-c2ccccc2)cc1`, the Tm shift relative to glycine control was 0.18%.

`O=C(c1cccc(S(=O)(=O)N2CCCCCC2)c1)N1CCN(Cc2ccccc2)CC1`: the Tm shift relative to glycine control is 0.36%.

Turning to `Cc1cccc(-c2nc(Nc3ccc(O)cc3)c3ccccc3n2)c1`, the Tm shift relative to glycine control was 44.7% (active).

Take `COC(=O)c1ccc(NCc2cc(O)ccc2O)cc1`: the Tm shift relative to glycine control is 5.08%.

Consider `CCc1cc(-c2nnc(SCC(=O)NC3CC3)n2C)cs1`, for which the Tm shift relative to glycine control is -0.41%.

Take `CNC(=S)N/N=C/c1ccc(N2CCOCC2)s1`: the Tm shift relative to glycine control is -0.99%.

Consider `C#CCOCCOCCOCCNc1nc(N2CCN(C(=O)Cn3cc(CCCCN)nn3)CC2)nc(N2CCN(C(=O)[C@H](CCCCN)n3cc(CCC(=O)O)nn3)CC2)n1`, for which the Tm shift relative to glycine control is 1.78%.

Turning to `Cc1c(Cl)c([N+](=O)[O-])nn1CC(=O)NCCCN1CCOCC1`, the Tm shift relative to glycine control was -0.8%.

For the compound `COc1cc(NS(=O)(=O)c2ccc(NC(=S)NC(=O)c3ccccc3)cc2)nc(OC)n1`, the Tm shift relative to glycine control was -2.53%.

Regarding `CCCSC1=C(C#N)C(c2ccccc2C)C(C(=O)OC)C(=O)N1` (stereo not given), the Tm shift relative to glycine control was -0.63%.

Consider `Cc1ccc(-c2nnc(SCC(=O)N/N=C/c3cccs3)n2-c2ccc(C)cc2)cc1`, for which the Tm shift relative to glycine control is -6.78%.

In the case of `CC(=O)Nc1ccc(NC(=O)CCN2C(=O)C3CC=CCC3C2=O)cc1` (stereo not given), the Tm shift relative to glycine control is -1.24%.

As to `Cc1cc(C(=O)COc2ccc(Br)cc2F)c(C)n1C1CC1`, the Tm shift relative to glycine control is 1.06%.

Values taken from PubChem BioAssay AID1259313 (Sanford-Burnham Center for Chemical Genomics, 2017).
